Counter-ions that a name gives are not always drawn.
Experiments:
Assay in all cases: Euclidean distance of Cell Painting phenotypic profile (signed KS, 77 features) to DMSO centroid (dimensionless distance); 5 or 10 uM (library dependent); higher = stronger phenotypic change vs DMSO (phenoactivity)
Settings in all cases: 48 h
[1] = tested on: 786-O
Outline: (§1)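 Stained cells were imaged confocally at 20X with 9 fields per well, after 48 h of exposure to library compounds at 10 or 5 uM (set by library; 0.1% DMSO final). The cells were five cancer lines and a healthy fibroblast line. From the images, Harmony extracted 77 features, each expressed as a signed Kolmogorov-Smirnov statistic relative to same-plate vehicle wells. Phenoactivity is measured as Euclidean distance to the median vehicle profile, using plate-position-corrected, correlation-weighted profiles averaged across replicates at the top dose.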

[2] = tested on: A549
Outline: as §1

[3] = tested on: FB
Outline: as §1

[4] = tested on: HEPG2
Outline: as §1

[5] = tested on: OVCAR4
Outline: as §1

SMILES | Euclidean distance [1] | Euclidean distance [2] | Euclidean distance [3] | Euclidean distance [4] | Euclidean distance [5]
O=C(NCCN1CCOCC1)c1ccc(Cl)cc1 | 1.01 | 1.34 | 0.812 | 0.538 | 1.07
CCc1nc(N)nc(N)c1-c1ccc(Cl)cc1 [Pyrimethamine] | 1.19 | 3.4 | 0.96 | 1.83 | 2.25
N[C@H]1C(O)O[C@H](CO)[C@@H](O)[C@@H]1O (stereo not given in full) [Glucosamine] | 0.508 | 0.407 | 0.896 | 1.07 | 1.28
CNC(=O)c1cc(COc2nnc(Nc3ccc(Cl)cc3)c3ccoc23)ccn1 [Telatinib] | 1.21 | 0.814 | 2.01 | 1.41 | 1.74
COc1ccc2[nH]c([S@@+]([O-])Cc3ncc(C)c(OC)c3C)nc2c1 [Esomeprazole sodium] | 0.925 | 0.792 | 0.681 | 1.32 | 0.926
CCn1cc(C(=O)O)c(=O)c2cnc(N3CCNCC3)nc21 [Pipemidic acid] | 1.47 | 0.855 | 1.02 | 0.639 | 1.13
O=C1N=C(O)NC1(c1ccccc1)c1ccccc1 [Phenytoin Sodium] | 0.861 | 0.644 | 0.99 | 0.976 | 0.588
CCCNC(=O)NS(=O)(=O)c1ccc(Cl)cc1 [Chlorpropamide] | 1.01 | 0.601 | 0.968 | 0.632 | 1.99
O=C(O)c1cc(O)c2c(c1)[C@H]([C@H]1c3cc(C(=O)O)cc(O)c3C(=O)c3c(O[C@@H]4O[C@H](CO)[C@@H](O)[C@H](O)[C@H]4O)cccc31)c1cccc(O[C@@H]3O[C@H](CO)[C@@H](O)[C@H](O)[C@H]3O)c1C2=O [Sennoside A] | 0.91 | 0.674 | 1.07 | 0.438 | 1.12
CN(CCOc1ccc(NS(C)(=O)=O)cc1)CCc1ccc(NS(C)(=O)=O)cc1 [Dofetilide] | 0.968 | 1.19 | 1.24 | 0.609 | 1.02
O=C(C1CCCCC1)N1CC(=O)N2CCc3ccccc3C2C1 (stereo not given) [Praziquantel] | 0.868 | 0.773 | 0.97 | 0.33 | 1.36
CSc1ccc(OCc2ncc([N+](=O)[O-])n2C)cc1 [Fexinidazole] | 1.24 | 1.03 | 0.976 | 0.857 | 1.16
NC(=O)c1nc(F)cnc1O [Favipiravir (T-705)] | 0.685 | 0.513 | 0.835 | 0.762 | 0.894
CC(=O)[C@@]1(O)CC[C@H]2[C@@H]3CCC4=CC(=O)CCC4=C3[C@@H](c3ccc(N(C)C)cc3)C[C@@]21C [Ulipristal] | 0.949 | 1.22 | 1.05 | 1.13 | 0.761
CC(C)C[C@H](NC(=O)[C@@H](O)[C@H](N)Cc1ccccc1)C(=O)O [Bestatin] | 1.08 | 0.773 | 1.11 | 0.637 | 1.09
CC(=O)c1cc2c(o1)C(=O)c1ccccc1C2=O [Napabucasin] | 2.96 | 3.97 | 3.91 | 3.62 | 5.51
O=C(Nc1ccc(OC(F)(F)Cl)cc1)c1cnc(N2CC[C@@H](O)C2)c(-c2cc[nH]n2)c1 [Asciminib (ABL001)] | 1.54 | 1.72 | 1.32 | 1.2 | 1.39
CCC(C)(Oc1ccc(C2(c3ccc(OC(C)(CC)C(=O)O)cc3)CCCCC2)cc1)C(=O)O (stereo not given) [Clinofibrate] | 1.38 | 0.971 | 0.938 | 0.433 | 1.33
CCc1ccc(Cc2ccc3c(c2)[C@]2(OC3)O[C@H](CO)[C@@H](O)[C@H](O)[C@H]2O)cc1 [Tofogliflozin(CSG 452)] | 1.15 | 1.03 | 0.713 | 0.386 | 1.56
COc1ccc2cc3[n+](cc2c1OC)CCc1cc2c(cc1-3)OCO2 [Berberine chloride] | 1.19 | 1.36 | 2.07 | 1.41 | 1.31
N#C[C@@H]1C[C@@H]2C[C@@H]2N1C(=O)[C@@H](N)C12CC3CC(CC(O)(C3)C1)C2 [Saxagliptin hydrate] | 0.976 | 0.951 | 0.817 | 0.598 | 1.53
Nc1nc2cc(-c3ccc4ncc(C(=O)N5CCOCC5)n4c3)ccc2o1 [Serabelisib (INK-1117.MLN-1117.TAK-117)] | 1.02 | 1.76 | 2.6 | 1.39 | 1.61

SMILES | Euclidean distance [1] | Euclidean distance [2] | Euclidean distance [3] | Euclidean distance [4] | Euclidean distance [5]
COc1c2occc2cc2ccc(=O)oc12 [Methoxsalen] | 0.745 | 0.658 | 0.948 | 0.988 | 1.08
COc1ccc(-n2nc(C(N)=O)c3c2C(=O)N(c2ccc(N4CCCCC4=O)cc2)CC3)cc1 [Apixaban] | 2.4 | 2.33 | 3.79 | 1.17 | 2.13
CCOC(=O)c1ncn2c1CN(C)C(=O)c1cc(F)ccc1-2 [Flumazenil] | 1.08 | 0.73 | 1.11 | 0.383 | 0.959
Cc1nnc(SCC2=C(C(=O)O)N3C(=O)[C@@H](NC(=O)Cn4cnnn4)[C@H]3SC2)s1 [Cefazolin] | 1.28 | 0.455 | 1.6 | 0.891 | 1.58
CCCCCCCCCC(=O)N[C@@H](Cc1c[nH]c2ccccc12)C(=O)N[C@H](CC(N)=O)C(=O)N[C@@H](CC(=O)O)C(=O)N[C@@H]1C(=O)NCC(=O)N[C@@H](CCCN)C(=O)N[C@@H](CC(=O)O)C(=O)N[C@H](C)C(=O)N[C@@H](CC(=O)O)C(=O)NCC(=O)N[C@H](CO)C(=O)N[C@@H]([C@H](C)CC(=O)O)C(=O)N[C@@H](CC(=O)c2ccccc2N)C(=O)O[C@@H]1C [Daptomycin] | 1.06 | 0.544 | 0.795 | 0.461 | 1.14
O=C(CCCN1CCC(O)(c2ccc(Cl)cc2)CC1)c1ccc(F)cc1 [Haloperidol] | 1.27 | 0.777 | 1.09 | 1.04 | 1.95
C[C@@H](O)[C@H]1C(=O)N2C(C(=O)O)=C(S[C@@H]3CN[C@H](C(=O)Nc4cccc(C(=O)O)c4)C3)[C@H](C)[C@H]12 [Ertapenem sodium] | 0.672 | 0.953 | 0.956 | 0.854 | 0.913
COCCOC(=O)C1=C(C)NC(C)=C(C(=O)OC/C=C/c2ccccc2)C1c1cccc([N+](=O)[O-])c1 (stereo not given) [Cilnidipine] | 2.22 | 1.04 | 1.29 | 1.61 | 1.46
C[C@H](CCC(=O)O)[C@H]1CC[C@H]2[C@@H]3[C@@H](O)C[C@@H]4C[C@H](O)CC[C@]4(C)[C@H]3CC[C@]12C [Ursodiol] | 1.16 | 0.853 | 1.04 | 0.517 | 0.943
CC(C)(C)CC(C)(C)c1ccc(O)c(Cc2ccc(Cl)cc2Cl)c1 [Clofoctol] | 1.64 | 1.84 | 1.21 | 0.886 | 1.7
Cc1cc(Nc2cc(N)ncn2)c(=O)n2c1C(=O)NC21CCCCC1 | 0.779 | 0.866 | 1.08 | 0.427 | 1.18
Nc1ccc2cc3ccc(N)cc3nc2c1 [Proflavine Hemisulfate] | 4.95 | 4.91 | 5.65 | 5.57 | 5.46
CC12CCC(CC1)C(C)(C)O2 [Eucalyptol] | 0.884 | 0.614 | 0.855 | 0.869 | 0.746
O=c1[nH]nc2c3c(cccc13)N=C(CN1Cc3ccccc3C1)N2 | 0.985 | 1.29 | 1.31 | 2.35 | 1.42
CN1CCC[C@@H]1Cc1c[nH]c2ccc(CCS(=O)(=O)c3ccccc3)cc12 [Eletriptan HBr] | 0.938 | 0.828 | 1.17 | 0.778 | 1.33
CN1c2ccccc2C(=O)N2CCc3c([nH]c4ccccc34)C21 (stereo in doubt) [Evodiamine] | 2.67 | 2.85 | 1.59 | 2.03 | 1.81
CCCNC(C)C(=O)Nc1c(C)csc1C(=O)OC (stereo not given) [Articaine HCl] | 1.24 | 0.941 | 0.813 | 0.87 | 1.06
CCc1cc2c(cc1N1CCC(N3CCOCC3)CC1)C(C)(C)c1[nH]c3cc(C#N)ccc3c1C2=O [Alectinib hydrochloride] | 1.42 | 2.36 | 1.91 | 0.611 | 1.42
O=C(/C=C/C=C/c1ccc2c(c1)OCO2)N1CCCCC1 [Piperine] | 1.7 | 0.714 | 1.06 | 0.563 | 1.49
CN1CC[C@@H](NC(=O)Nc2ccc(C#N)cc2)C[C@@H]1c1nc2ccccc2[nH]1 | 2.28 | 1.79 | 3.81 | 1.1 | 1.73
C[C@@H]1C[C@H]2[C@@H]3CCC4=CC(=O)C=C[C@]4(C)[C@@]3(Cl)[C@@H](O)C[C@]2(C)[C@@]1(OC(=O)c1ccco1)C(=O)CCl [Mometasone furoate] | 2.05 | 1.97 | 1.79 | 0.88 | 2.18

Source: the supplement of paper PMC10127200
